Test results: PubChem BioAssay AID1159580 (chemical genetic matrix, 2015)
Hit rate of the full screen: of about 5,500 compounds, about 2,000 (36%) were called active. Another 18% or so got no clear call; they are omitted. No stated cut-off is given here; in the data, active means normalized growth mostly below about 0.91 (no sharp cut-off); inconclusive means no clear call, values can overlap the other calls; inactive means mostly above about 0.92. Some of the results follow.

Assay: chemical genetic growth profiling, strain panel (AID 1159580);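 further: tested at 20 µM; growth read once vehicle control cultures reached saturation at 30 °C; 1 = growth at the plate median or of vehicle wells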
Conditions: growth OD

Measured: normalized growth

Cc1ccc(C(C)C)cc2c(C)ccc1-2
inactive: S. cerevisiae deletion strains, locus YJR043C, strain POL32, stronger effect = lower value 0.977 | S. cerevisiae deletion strains, locus YJR066W, strain TOR1, stronger effect = lower value 0.925 | S. cerevisiae deletion strains, locus YKL009W, strain mrt4, stronger effect = lower value 1.04 | S. cerevisiae deletion strains, locus YKL068W, stronger effect = lower value 1 | S. cerevisiae deletion strains, locus YKL085W, strain MDH1 (second series), stronger effect = lower value 1 | S. cerevisiae deletion strains, locus YKL085W, strain MDH1, stronger effect = lower value 1 | S. cerevisiae deletion strains, locus YKL160W, strain elf1, stronger effect = lower value 0.989 | S. cerevisiae deletion strains, locus YKL190W, strain CNB1, stronger effect = lower value 0.986 | S. cerevisiae deletion strains, locus YKR001C, strain vps1, stronger effect = lower value 1 | S. cerevisiae deletion strains, locus YKR026C, strain gcn3, stronger effect = lower value 1 | S. cerevisiae deletion strains, locus YKR091W, strain srl3, stronger effect = lower value 1 | S. cerevisiae deletion strains, locus YLL001W, strain dnm1, stronger effect = lower value 0.976 | S. cerevisiae deletion strains, locus YLL026W, stronger effect = lower value 0.998 | S. cerevisiae deletion strains, locus YLL041C, strain sdh2, stronger effect = lower value 1.01 | S. cerevisiae deletion strains, locus YLR027C, strain aat2, stronger effect = lower value 0.991 | S. cerevisiae deletion strains, locus YLR039C, strain RIC1, stronger effect = lower value 0.92 | S. cerevisiae deletion strains, locus YLR058C, strain SHM2, stronger effect = lower value 1 | S. cerevisiae deletion strains, locus YLR102C, strain apc9, stronger effect = lower value 1.02 | S. cerevisiae deletion strains, locus YLR113W, strain HOG1, stronger effect = lower value 1.03 | S. cerevisiae deletion strains, locus YLR221C, strain rsa3, stronger effect = lower value 1.02 | S. cerevisiae deletion strains, locus YLR258W, strain gsy2, stronger effect = lower value 0.999 | S. cerevisiae deletion strains, locus YLR262C, strain YPT6 (second series), stronger effect = lower value 1.01 | S. cerevisiae deletion strains, locus YLR262C, strain YPT6, stronger effect = lower value 0.909 | S. cerevisiae deletion strains, locus YLR268W, strain sec22, stronger effect = lower value 1.01 | S. cerevisiae deletion strains, locus YLR320W, strain mms22, stronger effect = lower value 1.01 | S. cerevisiae deletion strains, locus YLR330W, strain CHS5, stronger effect = lower value 1 | S. cerevisiae deletion strains, locus YLR342W, strain FKS1 (second series), stronger effect = lower value 0.944 | S. cerevisiae deletion strains, locus YLR342W, strain FKS1, stronger effect = lower value 1.03 | S. cerevisiae deletion strains, locus YLR357W, strain rsc2, stronger effect = lower value 0.982 | S. cerevisiae deletion strains, locus YLR370C, strain arc18, stronger effect = lower value 0.995 | S. cerevisiae deletion strains, locus YLR371W, strain rom2, stronger effect = lower value 1 | S. cerevisiae deletion strains, locus YLR384C, strain iki3, stronger effect = lower value 0.997 | S. cerevisiae deletion strains, locus YLR418C, strain cdc73, stronger effect = lower value 0.962 | S. cerevisiae deletion strains, locus YML016C, strain PPZ1, stronger effect = lower value 1 | S. cerevisiae deletion strains, locus YML032C, strain rad52, stronger effect = lower value 1.03 | S. cerevisiae deletion strains, locus YML120C, strain ndi1, stronger effect = lower value 1 | S. cerevisiae deletion strains, locus YML124C, strain tub3, stronger effect = lower value 1.02 | S. cerevisiae deletion strains, locus YMR058W, strain fet3, stronger effect = lower value 1.01 | S. cerevisiae deletion strains, locus YMR078C, strain ctf18, stronger effect = lower value 1.02 | S. cerevisiae deletion strains, locus YMR125W, strain sto1, stronger effect = lower value 1 | S. cerevisiae deletion strains, locus YMR129W, stronger effect = lower value 1.01 | S. cerevisiae deletion strains, locus YMR205C, strain PFK2, stronger effect = lower value 0.981 | S. cerevisiae deletion strains, locus YMR223W, strain ubp8, stronger effect = lower value 1.02 | S. cerevisiae deletion strains, locus YMR231W, strain pep5, stronger effect = lower value 0.978 | S. cerevisiae deletion strains, locus YMR263W, strain SAP30, stronger effect = lower value 0.993 | S. cerevisiae deletion strains, locus YMR307W, strain GAS1, stronger effect = lower value 0.914 | S. cerevisiae deletion strains, locus YNL067W, strain RPL9B, stronger effect = lower value 0.993 | S. cerevisiae deletion strains, locus YNL071W, strain lat1, stronger effect = lower value 0.991 | S. cerevisiae deletion strains, locus YNL183C, strain NPR1, stronger effect = lower value 0.981 | S. cerevisiae deletion strains, locus YNL209W, strain ssb2, stronger effect = lower value 1.01 | S. cerevisiae deletion strains, locus YNL233W, strain BNI4, stronger effect = lower value 0.989 | S. cerevisiae deletion strains, locus YNL248C, strain rpa49, stronger effect = lower value 1.02 | S. cerevisiae deletion strains, locus YNL250W, strain rad50, stronger effect = lower value 1.05 | S. cerevisiae deletion strains, locus YNL271C, strain bni1, stronger effect = lower value 1.03 | S. cerevisiae deletion strains, locus YNL298W, strain CLA4, stronger effect = lower value 1.02 | S. cerevisiae deletion strains, locus YNL307C, strain MCK1, stronger effect = lower value 0.995 | S. cerevisiae deletion strains, locus YNL322C, strain KRE1 (second series), stronger effect = lower value 0.994 | S. cerevisiae deletion strains, locus YNR049C, strain mso1, stronger effect = lower value 1 | S. cerevisiae deletion strains, locus YNR052C, strain pop2, stronger effect = lower value 1.02 | S. cerevisiae deletion strains, locus YOL006C, strain TOP1, stronger effect = lower value 1.02 | S. cerevisiae deletion strains, locus YOL012C, strain htz1 0.644 | S. cerevisiae deletion strains, locus YOL147C, strain pex11, stronger effect = lower value 1.03 | S. cerevisiae deletion strains, locus YOR001W, strain rrp6, stronger effect = lower value 1.04 | S. cerevisiae deletion strains, locus YOR061W, strain CKA2, stronger effect = lower value 1.01 | S. cerevisiae deletion strains, locus YOR069W, strain VPS5, stronger effect = lower value 1 | S. cerevisiae deletion strains, locus YOR070C, strain gyp1, stronger effect = lower value 0.994 | S. cerevisiae deletion strains, locus YOR080W, strain dia2, stronger effect = lower value 1.01 | S. cerevisiae deletion strains, locus YOR083W, strain WHI5, stronger effect = lower value 0.987 | S. cerevisiae deletion strains, locus YOR106W, strain vam3, stronger effect = lower value 1.01 | S. cerevisiae deletion strains, locus YOR136W, strain idh2, stronger effect = lower value 1.03 | S. cerevisiae deletion strains, locus YOR144C, strain elg1, stronger effect = lower value 1.02 | S. cerevisiae deletion strains, locus YOR184W, strain ser1, stronger effect = lower value 0.991 | S. cerevisiae deletion strains, locus YOR231W, strain MKK1, stronger effect = lower value 0.984 | S. cerevisiae deletion strains, locus YOR265W, strain rbl2, stronger effect = lower value 0.992 | S. cerevisiae deletion strains, locus YOR270C, strain vph1, stronger effect = lower value 1.1 | S. cerevisiae deletion strains, locus YOR290C, strain snf2, stronger effect = lower value 0.98 | S. cerevisiae deletion strains, locus YOR316C, strain cot1, stronger effect = lower value 1.02 | S. cerevisiae deletion strains, locus YPL051W, strain arl3, stronger effect = lower value 0.984 | S. cerevisiae deletion strains, locus YPL078C, strain atp4, stronger effect = lower value 0.979 | S. cerevisiae deletion strains, locus YPL106C, strain sse1, stronger effect = lower value 0.997 | S. cerevisiae deletion strains, locus YPL240C, strain hsp82, stronger effect = lower value 0.999 | S. cerevisiae deletion strains, locus YPL241C, strain CIN2, stronger effect = lower value 1 | S. cerevisiae deletion strains, locus YPL256C, strain CLN2, stronger effect = lower value 0.98 | S. cerevisiae deletion strains, locus YPR119W, strain clb2, stronger effect = lower value 1.02 | S. cerevisiae deletion strains, locus YPR141C, strain kar3, stronger effect = lower value 1.01 | S. cerevisiae deletion strains, locus YPR163C, strain tif3, stronger effect = lower value 1.04 | S. cerevisiae deletion strains, locus YPR167C, strain met16, stronger effect = lower value 1.02 | S. cerevisiae deletion strains, strain wtn01, stronger effect = lower value 1.04 | S. cerevisiae strains, strain wild type, stronger effect = lower value 0.995
